# RE007 growth inh – qHTS Assay for Inhibitors of the HIV-1 protein Vpr; 360,000 compounds, 0.21% hits; AID 651644, 2012; Potency, µM (doses to about 92.2 µM), without a hit: top-dose activity change, negative = less growth, actives largely listed as inhibitors; S. pombe RE007 Vpr strain, BacTiter-Glo ATP luminescence, 24 h; active means well fitted falling curve with a large enough effect; inconclusive means small, poorly fitted or top-dose-only effect; inactive means no such curve, though single readings can be large or run the other way; further: nearly all actives have a fitted effect of over 50% in size
#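 Fission yeast strain RE007, carrying one chromosomally integrated HIV-1 vpr copy, was seeded at OD 0.01 in PMG+AL medium with 23 nL pinned compound. After 24 h at 30 °C and 99% humidity, viability was read by BacTiter-Glo luminescence.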
# TbPYK inhibitor – qHTS of Trypanosoma Brucei Inhibitors | pyruvate kinase (Trypanosoma brucei), Q57TT1 | TbPYK enzyme, Kinase-Glo Plus ATP luminescence, 45 min | Potency, µM (series often up to 76.8 µM), without a hit: top-dose activity, negative = inhibition, most hits filed as inhibitors | 410,000 compounds, 0.12% hits | AID 624173, 2012; further: nearly all actives have a fitted effect of over 50% in size
#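 ADP (130 uM final) triggers the TbPYK reaction after compound addition; incubation is 45 min at room temperature. Kinase-Glo Plus is then added and luminescence imaged. Normalized data are fitted to concentration-effect curves.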
# Giardia FBPA inh-1 – qHTS Assay for Inhibitors of Fructose-1,6-bisphosphate Aldolase from Giardia Lamblia; A8B2U2; purified Giardia FBPA; Potency, µM (top dose mostly 59.6 µM), for the others: at the highest dose activity, negative = inhibition, actives largely listed as inhibitors; 290,000 compounds, 0.71% hits; further: nearly all actives have a fitted effect of over 55% in size
# Target sequence (A8B2U2 whole entry, looked up): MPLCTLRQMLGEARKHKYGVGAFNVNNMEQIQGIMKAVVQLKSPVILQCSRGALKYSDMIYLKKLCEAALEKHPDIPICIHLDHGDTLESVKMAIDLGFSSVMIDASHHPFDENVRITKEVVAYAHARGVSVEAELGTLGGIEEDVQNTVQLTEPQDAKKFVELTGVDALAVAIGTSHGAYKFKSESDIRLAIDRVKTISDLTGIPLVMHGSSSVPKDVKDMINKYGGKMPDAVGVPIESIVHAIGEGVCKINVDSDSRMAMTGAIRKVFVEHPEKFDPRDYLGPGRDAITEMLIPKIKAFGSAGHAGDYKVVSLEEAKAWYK
#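 40 nM FBPA preincubated 10 min at RT with compound (up to 57.5 uM final), then substrate plus GAPDH/TPI/NAD/arsenate coupling and diaphorase/resazurin added. Fluorescence read after 20 min at RT, 525/598 nm.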
# LmPK inhibitor – qHTS Assay for Inhibitors of Leishmania Mexicana Pyruvate Kinase (LmPK); purified LmPK, Kinase-Glo ATP luminescence, 1 h; Potency, µM (highest dose often 57.5 µM), without a hit: top-dose activity change, negative = inhibition, most hits filed as inhibitors; 290,000 compounds, 0.37% hits; AID 1721, 2009
# Target sequence (Q27686 whole entry, looked up): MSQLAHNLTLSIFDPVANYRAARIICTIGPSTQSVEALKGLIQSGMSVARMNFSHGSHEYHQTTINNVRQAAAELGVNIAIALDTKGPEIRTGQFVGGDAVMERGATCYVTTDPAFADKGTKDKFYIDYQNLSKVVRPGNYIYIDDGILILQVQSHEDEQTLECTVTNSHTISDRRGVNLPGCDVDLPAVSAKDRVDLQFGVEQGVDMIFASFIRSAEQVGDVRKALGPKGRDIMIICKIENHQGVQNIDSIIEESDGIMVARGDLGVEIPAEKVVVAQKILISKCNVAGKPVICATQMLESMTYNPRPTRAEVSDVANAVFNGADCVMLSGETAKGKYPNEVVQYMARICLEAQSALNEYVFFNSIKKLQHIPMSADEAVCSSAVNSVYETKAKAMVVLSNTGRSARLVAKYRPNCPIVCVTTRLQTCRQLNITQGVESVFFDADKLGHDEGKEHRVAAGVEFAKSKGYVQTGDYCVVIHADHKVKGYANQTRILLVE
#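 0.1 nM LmPK, 0.5 mM PEP, 0.1 mM ADP; 50 mM imidazole pH 7.2, 7 mM MgCl2, 50 mM KCl; 1 h RT. Kinase-Glo luminescence readout, normalized to no-enzyme (full inhibition) and uninhibited wells.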
# Giardia growth – qHTS Assay for Inhibitors of Fructose-1,6-bisphosphate Aldolase from Giardia Lamblia: Giardia lamblia growth inhibition. Potency, µM (doses to about 57.5 µM), for the others: at the highest dose activity change, negative = inhibition, hits mostly inhibitors. shares compounds with Giardia FBPA inh-1. Giardia lamblia trophozoite growth inhibition. 1,500 compounds, 5% hits;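 further: trophozoites exposed to compound for 48 h at 37 °C; nearly all actives have a fitted effect of over 70% in size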
# Mammal cell tox – qHTS Assay for Inhibitors of Fructose-1,6-bisphosphate Aldolase from Giardia Lamblia: Mammalian cellular toxicity | shares compounds with Giardia FBPA inh-1 | 1,500 compounds, 4% hits | Potency, µM (doses to about 57.5 µM), for the others: at the highest dose viability change, negative = toxicity, usual class: inhibitors | mammalian cell viability counter-screen, qHTS;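 further: Chinese hamster ovary cells used as mammalian cytotoxicity surrogate; viability measured as cellular ATP by luminescence; compound exposure lasted 48 h before reading; nearly all actives have a fitted effect of over 60% in size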
# Giardia FBPA inh-2 – qHTS Assay for Inhibitors of Fructose-1,6-bisphosphate Aldolase from Giardia Lamblia: Primary screen confirmation | shares compounds with Giardia FBPA inh-1 | Potency, µM (doses to about 57.5 µM), for inactives: top-dose activity change, negative = inhibition, actives largely listed as inhibitors | purified Giardia aldolase enzyme activity, qHTS | 1,500 compounds, 5% hits | AID 2787, 2010; further: nearly all actives have a fitted effect of over 45% in size
# Rabbit aldolase – qHTS Assay for Inhibitors of Fructose-1,6-bisphosphate Aldolase from Giardia Lamblia: Rabbit FBPA Selectivity | AID 2794, 2010 | shares compounds with Giardia FBPA inh-1 | Rabbit muscle FBPA enzyme inhibition, selectivity counter-screen | Potency, µM (titrated, usually from 57.5 µM), for inactives: at the top dose activity, negative = inhibition, most hits filed as inhibitors | 1,500 compounds, 4% hits; further: nearly all actives have a fitted effect of over 60% in size
# GAPDH coupling – qHTS Assay for Inhibitors of Fructose-1,6-bisphosphate Aldolase from Giardia Lamblia: Coupling assay counterscreen confirmation; Potency, µM (doses to about 57.5 µM), inactives show at the top dose activity change, negative = inhibition, actives largely listed as inhibitors; GAPDH coupling enzyme counterscreen, biochemical, qHTS; shares compounds with Giardia FBPA inh-1; AID 2795, 2010; 1,500 compounds, 6% hits; further: nearly all actives have a fitted effect of over 55% in size
# The depositor's hits bear a star; ? = inconclusive; nt = no result shown; [ ] = another dose, or the depositor's remark. Rows were chosen to be rich in hits. Some 0.95% of all compounds tested hit in one or more screens of this group. Unless noted, the call rests on the fitted dose curve; in most records, active means well fitted curve in the direction sought with a large enough effect; inconclusive means small, poorly fitted or top-dose-only effect, or another doubt; inactive means no such curve, though single readings can be large; an effect the other way counts as inactive or inconclusive. On the % scale 0 is the no-effect control and ±100 the full control effect; potency means the concentration at half of the fitted maximal effect.
SMILES,RE007 growth inh,TbPYK inhibitor,Giardia FBPA inh-1,LmPK inhibitor,Giardia growth,Mammal cell tox,Giardia FBPA inh-2,Rabbit aldolase,GAPDH coupling
CN(CCC#N)C(=S)NC(=O)c1ccc(S(=O)(=O)N2CCOCC2)cc1,-9%,-13%,16µM*,3%,8%,-1%,6%,9%,15%
O=C(Nc1cc(C(F)(F)F)ccc1Cl)c1cnn(-c2ccccc2)c1-n1cccc1,nt,4%,nt,nt,nt,nt,nt,nt,nt
COc1ccccc1N1CCN(CC(=O)Nc2ccc3c(c2)OCCO3)CC1,6%,-6%,18µM*,-2%,61%,1%,7%,8%,8%
O=C(NNc1cccc(Cl)n1)C(F)(F)F,-11%,-1%,20µM*,10%,?,9%,-13%,-2%,1%
CCC(=O)Nc1sc2c(c1C(=O)Nc1ccc(Br)cc1)CCCCC2,nt,-30%,nt,nt,nt,nt,nt,nt,nt
C[N+](C)=C1SCC(C)(/C=N/O)S1 (stereo not given),-24%,5%,14µM*,-2%,58%,-10%,0%,12%,1%
COc1cc(C(CC(=O)Nc2ccc(Br)cn2)N2Cc3ccccc3C2=O)cc(OC)c1OC (stereo not given),nt,-3%,nt,nt,nt,nt,nt,nt,nt
COc1cc2c(cc1OC)n(CC(=O)c1ccc(F)cc1)c(=O)n1nc(CCn3nc(C)cc3C)nc21,nt,-2%,nt,nt,nt,nt,nt,nt,nt
CCNC(=O)[C@@H]1CCCN1C(=O)[C@H](CCCN=C(N)N)NC(=O)[C@H](CC(C)C)NC(=O)[C@@H](Cc1c[nH]c2ccccc12)NC(=O)[C@H](Cc1ccc(O)cc1)NC(=O)[C@H](CO)NC(=O)[C@H](Cc1c[nH]c2ccccc12)NC(=O)[C@H](Cc1cnc[nH]1)NC(=O)[C@@H]1CCC(=O)N1,nt,-1%,nt,nt,nt,nt,nt,nt,nt
CCOC(=O)C(Nc1ccc2ccccc2c1)C(=O)OCC,?,-3%,3.5µM*,-2%,-1%[38.3 µM],-18%,?,?,40µM*
CCNC(=O)C1CCCN1C(=O)C(CCCN=C(N)N)NC(=O)C(CC(C)C)NC(=O)C(Cc1cn(Cc2ccccc2)cn1)NC(=O)C(Cc1ccc(O)cc1)NC(=O)C(CO)NC(=O)C(Cc1c[nH]c2ccccc12)NC(=O)C(Cc1cnc[nH]1)NC(=O)C1CCC(=O)N1 (stereo not given),-6%,-1%,10µM*,-6%,16%[38.3 µM],2%,-4%,13%,0%
COc1ccc(CC(=O)NCc2ccc3c(c2)CCN3C(=O)c2ccc(C)cc2)cc1OC,nt,-3%,nt,nt,nt,nt,nt,nt,nt
O=C(Nc1ccc(NC(=O)c2ccccn2)cc1)C(=O)Nc1ccc2c(c1)OCCO2,10%,-6%,16%,-11%,nt,nt,nt,nt,nt
NC(=O)c1c(NC(=O)Cc2ccccc2)sc2c1CCN(Cc1ccccc1)C2,9%,-1%,13µM*,4%,?,-9%,-3%,1%,-24%
COc1ccc(CNC(=O)CN2C(=O)c3cccnc3Oc3ccc(C)cc32)cc1,nt,10%[15.4 µM],nt,nt,nt,nt,nt,nt,nt
N#CC1=C(N)N(c2ccc(Cl)cc2)C2=C(C(=O)CCC2)C1c1cc(CN2CCOCC2)cs1 (stereo not given),nt,-10%,nt,nt,nt,nt,nt,nt,nt
Cc1cccc(NC(=S)Nn2cnnc2)c1C,-2%,-6%,7.9µM*,-2%,?,5%,7%,3%,17%
O=C(C=Cc1ccc2c(c1)OCO2)c1ccccc1,?,-12%,nt,nt,nt,nt,nt,nt,nt
Cc1cccc(NC(=O)CSc2c3c(nc4ccccc24)CCC3)n1,6%,1%,1%,-1%,nt,nt,nt,nt,nt
O/N=C/c1ccc2ccccc2n1,17%,-2%,0%,-2%,nt,nt,nt,nt,nt
O=C(NNC(=O)c1cnccn1)c1ccc(Cl)cc1,-2%,4%,13µM*,2%,-5%[10.4 µM],-4%,-5%,5%,3%
COC(=O)c1ccc(NC(=O)CN2CCN(CC#N)CC2)cc1,3%,2%,25µM*,1%,-5%[38.3 µM],14%,1%,-2%,2%
Cc1cccc(N2CCN(C(=O)c3cc4c(=O)n(C)c5ccccc5c4s3)CC2)c1C,nt,1%,nt,nt,nt,nt,nt,nt,nt
COC(=O)c1ccccc1NC(=O)Cn1c(=O)n(Cc2ccc(C(=O)NCc3ccc4c(c3)OCO4)cc2)c(=O)c2ccccc21,nt,-3%,nt,nt,nt,nt,nt,nt,nt
CN1CCN(Cc2c(O)ccc3occ(C(=O)c4ccccc4)c23)CC1,6%,-3%,-7%,8%,nt,nt,nt,nt,nt
SMILES,RE007 growth inh,TbPYK inhibitor,Giardia FBPA inh-1,LmPK inhibitor,Giardia growth,Mammal cell tox,Giardia FBPA inh-2,Rabbit aldolase,GAPDH coupling
CC(=O)NC(c1ccccc1)c1cc([N+](=O)[O-])c2cccnc2c1O (stereo not given),10%,-18%,20µM*,-1%,18µM*,?,3.2µM*,?,13µM*
COc1ccc(CN2CCN(Cc3ccccc3OC)CC2)cc1,-28%,6%,14µM*,-2%,-25%,-2%,6%,4%,15%
O=C(Nc1nc2ccccc2[nH]1)c1ccccc1OC(F)F,?,-5%,-18%,?,nt,nt,nt,nt,nt
CC(=O)Oc1ccc(Oc2ccc(-c3noc(C)n3)cc2)cc1,?,7%,-10%,-6%,nt,nt,nt,nt,nt
COc1ccccc1N1CCN(CC(=O)c2ccc(F)cc2)CC1,-2%,-3%,16µM*,-2%,-24%,7%,-18%,3%,5%
COCCNC(=O)c1ccc2c(=O)n(CCOC)c(SCC(=O)c3c[nH]c4ccccc34)nc2c1,nt,-3%,nt,nt,nt,nt,nt,nt,nt
CC(=O)N1CCN(C(=O)CSc2nc3c(cnn3-c3ccccc3)c(=O)[nH]2)CC1,-4%,-8%,40µM*,2%,?,-6%,1%,9%,6%
CN1CCN(Cc2c(F)cccc2Cl)CC1,-1%,3%,25µM*,2%,72%,14%,-3%,-6%,?
CCOc1ccccc1CNC(=O)c1cc2c(=O)n(Cc3ccco3)ccc2nc1C,nt,-14%,nt,nt,nt,nt,nt,nt,nt
S=C(Nc1ccccc1)Nn1cnnc1,nt,-26%,13µM*,-5%,?,-13%,4%,5%,8%
O=C(C1=NN[C@@H]2C(=O)N(c3ccccc3C(F)(F)F)C(=O)[C@H]12)c1cnccn1,17%,-1%,3%,-2%,nt,nt,nt,nt,nt

# Screening results deposited in PubChem BioAssay by National Center for Advancing Translational Sciences (NCATS).
